# Experimental data taken from PubChem BioAssay.
# The source made the active and inactive calls. Unless noted, no rule for the calls is given here.
# Columns and labels:
# [1] = compounds binding Alexa647 anti-His antibody – biochemical, small-molecule microarray, 635 nm fluorescence, artefact control for SMM control protein annotation, primary screen (AID 1128); details: higher = more signal;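 also: score merges feature fluorescence with signal-to-noise for each printed compound spot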
# [2] = system: Human papillomavirus type 1a E7 protein (residues 1-88); assay: HPV1a E7 small-molecule binders, primary screen, biochemical, small-molecule microarray, residues 1-88, 635 nm (AID 1129); details: small-molecule microarray binding, fluorescence 635 nm; higher = more signal
# [3] = target: Focal adhesion kinase 1 (Homo sapiens) (UniProt Q05397); assay: PTK2 protein binding on printed compound slides – biochemical, small-molecule microarray, 635/667 nm fluorescence, BSA, DTT, primary screen (AID 1130); details: 635 nm fluorescence, higher = more signal;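 also: composite of spot emission at 667 nm and signal to noise over triplicate slides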
# [4] = system: Fibrinogen (Alexa647-labelled); assay: Alexa647-fibrinogen binding to printed small molecules – biochemical, small-molecule microarray, 635/667 nm fluorescence, artefact control for SMM control-protein annotation, profiling panel (AID 1131); details: fibrinogen-A647 binding fluorescence, higher = more signal;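 also: z-score merges 667 nm fluorescence with per-spot signal-to-noise over triplicate slides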
# [5] = target: Follistatin (Homo sapiens) (UniProt P19883); assay: FST protein binding to printed compounds – biochemical, small-molecule microarray, 635/667 nm fluorescence, primary screen (AID 1132); details: 635 nm fluorescence, higher = more signal
# [6] = target: Fibroblast growth factor 2 (Homo sapiens) (UniProt P09038); assay: basic fibroblast growth factor binding to printed compounds – biochemical, small-molecule microarray, 635/667 nm fluorescence, primary screen (AID 1133); details: FGF2, fluorescence 635/667, higher = more signal
# [7] = JC-1 mitochondrial potential readout, lung cancer cells – cell-based, A549, JC-1 fluorescence, basal, 24 h, 100 nL, profiling panel (AID 1138); details: higher = more signal;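 also: A549 lung adenocarcinoma cells under basal conditions with no added stimulus; test concentration not given here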
# [8] = system: Lefty1; assay: Lefty1 protein binding to printed compounds – biochemical, small-molecule microarray, 635/667 nm fluorescence, primary screen (AID 1139); details: fluorescence 635/667, higher = more signal
# [9] = system: wheat germ agglutinin (Triticum aestivum), Alexa647-labelled; assay: Alexa647-WGA lectin binding to printed small molecules – biochemical, small-molecule microarray, 635/667 nm fluorescence, artefact control for SMM control-protein annotation, profiling panel (AID 1140); details: WGA-A647 binding, 635 nm fluorescence, higher = more signal;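 also: score merges 667 nm feature emission with signal to noise over triplicate slides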
# [10] = target: Luciferin 4-monooxygenase (Photinus pyralis) (UniProt P08659); assay: inhibition of purified Photinus pyralis luciferase – biochemical, luminescence, purified enzyme, 2006 set, primary screen (AID 1141); details: purified firefly luciferase, SteadyGlo luminescence, 30 min; higher = more signal, called active from +8 up or from −8 down;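 also: cell-free assay with purified firefly luciferase at 100 ng per well in PBS; test concentration not given here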
# [11] = system: Wnt5a (protein binding on small-molecule microarray); assay: small molecules binding Wnt5a protein – biophysical, small-molecule microarray, 635/667 nm fluorescence, primary screen (AID 1142); details: 635 nm fluorescence, higher = more signal;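 also: fluorescence read at 667 nm with signal to noise per printed feature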
# [12] = ATP-based viability of Huh7 replicon cells – cell-based, CellTiter-Glo luminescence, basal, 48 h, cytotoxicity control for HCV replication inhibitor project, primary screen (AID 1143); details: higher = more signal, called active from +8 up or from −8 down;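 also: Huh7 hepatoma cells carrying a hepatitis C replication reporter with no stimulus; test concentration not given here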
# [13] = Pseudomonas biofilm growth suppression – PAO1 strain, BacTiter-Glo luminescence, LB-PBS, primary screen (AID 1144); details: P. aeruginosa PAO1 biofilm, 12 h, higher = more signal
# [14] = basal CRE-LacZ reporter activity in PC12 – cell-based, unstimulated, primary screen (AID 1145); details: no forskolin, luminescence, 4.5 h, higher = more signal, called active from +8 up or from −8 down
# [15] = forskolin-driven CRE-LacZ activity in PC12 – cell-based, CRE-LacZ reporter, forskolin-stimulated, primary screen (AID 1146); details: luminescence, 4.5 h, higher = more signal, called active from +8 up or from −8 down;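 also: PC12 cells with 6xCRE LacZ reporter stimulated by forskolin 10 µM; beta-galactosidase reporter signal reflecting CREB driven transcription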
# [16] = target: Streptavidin (Streptomyces avidinii) (UniProt P22629); assay: compounds binding control protein streptavidin – biophysical, small-molecule microarray, 635/667 nm fluorescence, artefact control for SMM compound annotation, primary screen (AID 1147); details: higher = more signal;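 also: signal reflects streptavidin binding to arrayed compounds as a control protein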
# [17] = probe aInhba binding on compound microarray – biochemical, small-molecule microarray, 635/667 nm fluorescence, primary screen (AID 1148); details: higher = more signal;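 also: score merges 667nm spot fluorescence with signal-to-noise for antibody binding to printed compounds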
# [18] = target: Torsin-1A (Homo sapiens) (UniProt O14656); assay: TOR1A wild-type binding on microarray – cell lysate, small-molecule microarray, lysate, 635/667 nm, primary screen (AID 1149); details: COS7 hTOR1A-WT lysate, 635 nm fluorescence, higher = more signal
# [19] = target: Torsin-1A (Homo sapiens) (UniProt O14656); assay: torsin A mutant lysate binding on microarrays – cell lysate, small-molecule microarray, COS7 lysate, 635/667 nm fluorescence, primary screen (AID 1150); details: COS7 hTOR1A mutant lysate, 635 nm fluorescence, higher = more signal;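 also: score pools 667 nm emission and signal to noise measuring lysate protein binding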
# [20] = system: Sonic hedgehog protein (Shh); assay: Sonic hedgehog microarray binding compounds – biochemical, small-molecule microarray, 635/667 nm fluorescence, primary screen (AID 1151); details: 635 nm fluorescence, higher = more signal;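 also: Shh protein binding to compounds spotted on small-molecule microarray slides; score combines spot fluorescence intensity with signal-to-noise across triplicate slides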
# Chain of Luciferin 4-monooxygenase (Photinus pyralis) (P08659 whole entry, looked up): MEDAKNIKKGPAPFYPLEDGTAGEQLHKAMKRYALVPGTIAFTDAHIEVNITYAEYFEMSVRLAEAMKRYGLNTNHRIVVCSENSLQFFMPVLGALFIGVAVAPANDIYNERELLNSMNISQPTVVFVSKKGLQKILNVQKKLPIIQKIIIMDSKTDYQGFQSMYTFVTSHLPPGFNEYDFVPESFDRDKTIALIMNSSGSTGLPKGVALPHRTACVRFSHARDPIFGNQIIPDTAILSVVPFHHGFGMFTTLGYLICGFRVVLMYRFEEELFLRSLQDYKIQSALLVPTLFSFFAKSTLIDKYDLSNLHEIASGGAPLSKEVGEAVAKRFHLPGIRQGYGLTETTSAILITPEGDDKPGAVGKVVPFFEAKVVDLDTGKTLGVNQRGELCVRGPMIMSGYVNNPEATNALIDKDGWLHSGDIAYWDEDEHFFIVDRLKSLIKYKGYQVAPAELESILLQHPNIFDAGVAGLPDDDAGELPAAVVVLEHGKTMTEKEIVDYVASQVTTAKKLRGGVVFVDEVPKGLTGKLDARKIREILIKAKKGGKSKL
# Chain of Torsin-1A (Homo sapiens) (O14656 whole entry, looked up): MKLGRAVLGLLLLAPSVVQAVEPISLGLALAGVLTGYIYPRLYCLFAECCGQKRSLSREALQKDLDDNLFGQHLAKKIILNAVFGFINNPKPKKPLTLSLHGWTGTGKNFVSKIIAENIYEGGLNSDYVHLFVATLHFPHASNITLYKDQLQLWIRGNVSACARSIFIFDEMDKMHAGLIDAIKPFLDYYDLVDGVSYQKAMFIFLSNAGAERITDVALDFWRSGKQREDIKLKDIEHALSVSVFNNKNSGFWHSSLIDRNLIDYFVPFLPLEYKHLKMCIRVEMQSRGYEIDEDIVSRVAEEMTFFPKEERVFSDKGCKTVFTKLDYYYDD
# Chain of Streptavidin (Streptomyces avidinii) (P22629 whole entry, looked up): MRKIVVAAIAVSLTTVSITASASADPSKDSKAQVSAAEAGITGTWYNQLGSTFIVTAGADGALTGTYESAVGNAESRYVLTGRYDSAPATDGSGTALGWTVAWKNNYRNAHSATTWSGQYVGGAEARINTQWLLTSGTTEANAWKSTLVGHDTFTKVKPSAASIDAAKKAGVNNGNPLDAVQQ
# Chain of Fibroblast growth factor 2 (Homo sapiens) (P09038 whole entry, looked up): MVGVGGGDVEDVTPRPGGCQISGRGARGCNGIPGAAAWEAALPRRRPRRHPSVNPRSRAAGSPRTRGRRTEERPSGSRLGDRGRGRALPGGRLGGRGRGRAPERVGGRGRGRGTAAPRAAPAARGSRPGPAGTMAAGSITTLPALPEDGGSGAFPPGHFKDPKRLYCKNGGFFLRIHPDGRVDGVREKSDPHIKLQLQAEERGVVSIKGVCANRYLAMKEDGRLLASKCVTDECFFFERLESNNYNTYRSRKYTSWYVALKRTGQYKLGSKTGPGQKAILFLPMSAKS
# Chain of Focal adhesion kinase 1 (Homo sapiens) (Q05397 whole entry, looked up): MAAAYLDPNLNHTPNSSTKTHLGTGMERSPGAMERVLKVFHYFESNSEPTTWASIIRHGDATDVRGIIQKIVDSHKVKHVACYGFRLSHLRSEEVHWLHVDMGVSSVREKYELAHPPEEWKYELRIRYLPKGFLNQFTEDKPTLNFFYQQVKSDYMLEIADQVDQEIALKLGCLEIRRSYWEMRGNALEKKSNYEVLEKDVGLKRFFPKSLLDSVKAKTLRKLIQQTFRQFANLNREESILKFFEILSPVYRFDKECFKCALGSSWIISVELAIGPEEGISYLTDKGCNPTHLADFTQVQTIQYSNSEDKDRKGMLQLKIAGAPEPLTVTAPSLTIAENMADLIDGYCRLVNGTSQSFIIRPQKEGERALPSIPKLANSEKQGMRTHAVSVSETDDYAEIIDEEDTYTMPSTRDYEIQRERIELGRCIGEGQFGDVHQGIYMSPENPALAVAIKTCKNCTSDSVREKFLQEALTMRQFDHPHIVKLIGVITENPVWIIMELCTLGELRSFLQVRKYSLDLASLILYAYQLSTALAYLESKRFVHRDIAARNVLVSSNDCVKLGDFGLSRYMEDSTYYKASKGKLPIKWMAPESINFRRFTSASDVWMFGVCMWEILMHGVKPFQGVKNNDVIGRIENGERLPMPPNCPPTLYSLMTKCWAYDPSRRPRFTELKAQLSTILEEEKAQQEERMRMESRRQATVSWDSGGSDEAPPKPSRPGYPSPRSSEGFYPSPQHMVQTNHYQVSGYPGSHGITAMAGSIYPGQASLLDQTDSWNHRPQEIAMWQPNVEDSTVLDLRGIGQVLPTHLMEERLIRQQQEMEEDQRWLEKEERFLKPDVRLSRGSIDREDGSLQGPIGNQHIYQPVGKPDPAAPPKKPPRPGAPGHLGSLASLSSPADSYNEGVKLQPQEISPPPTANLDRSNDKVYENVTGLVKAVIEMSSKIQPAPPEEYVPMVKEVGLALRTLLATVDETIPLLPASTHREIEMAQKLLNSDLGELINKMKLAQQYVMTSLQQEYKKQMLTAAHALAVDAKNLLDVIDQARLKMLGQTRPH
# Chain of Follistatin (Homo sapiens) (P19883 whole entry, looked up): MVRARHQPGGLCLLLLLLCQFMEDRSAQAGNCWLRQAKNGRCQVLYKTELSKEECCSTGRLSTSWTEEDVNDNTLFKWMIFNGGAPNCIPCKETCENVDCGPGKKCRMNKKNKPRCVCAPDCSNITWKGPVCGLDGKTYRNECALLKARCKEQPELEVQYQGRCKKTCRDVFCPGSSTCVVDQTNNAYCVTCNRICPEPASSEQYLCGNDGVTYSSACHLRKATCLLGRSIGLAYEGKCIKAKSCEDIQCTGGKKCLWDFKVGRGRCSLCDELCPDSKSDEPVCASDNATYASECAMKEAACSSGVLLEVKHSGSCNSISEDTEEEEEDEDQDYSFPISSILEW
Structure (SMILES),composite z-score [1],composite z-score [2],composite z-score [3],composite z-score [4],composite z-score [5],composite z-score [6],z-score [7],composite z-score [8],composite z-score [9],z-score [10],composite z-score [11],z-score [12],z-score [13],z-score [14],z-score [15],composite z-score [16],composite z-score [17],composite z-score [18],composite z-score [19],composite z-score [20]
CN(C)CCCNC(=O)[C@@H]1c2ccccc2C(=O)N(C2CCCCC2)[C@H]1c1ccc(CO)cc1,2.58,1.24,-0.0457,0.508,1.35,1.3,0.494,1.04,0.277,0.876 (inactive),0.76,-0.395 (inactive),-0.312 (inactive),1.24 (inactive),-0.291 (inactive),0.139,0.271,0.567,1.03,1.81
C=CCC(OC(C)=O)[C@@H]1[C@@H](N(Cc2ccc(-c3cccc(C(F)(F)F)c3)o2)C(=O)c2ccc(C)cc2)c2cc(OCCCO)ccc2N1C(=O)Cc1ccc(OC)cc1 (stereo not given in full),-0.139,-0.269,-0.542,-0.366,1.02,-0.289,1.36,0.189,0.0232,0.147 (inactive),0.058,-0.159 (inactive),-0.853 (inactive),-0.477 (inactive),0.514 (inactive),-0.109,-0.128,-0.425,0.197,1.53
[N-]=[N+]=Nc1ccccc1C[C@]1(C(=O)NCc2ccccc2)COC(c2ccc(OCCCO)cc2)=N1,1.39,1.2,0.467,0.963,1.16,0.17,1.85,0.556,1.14,-5.16 (inactive),0.607,-4.89 (inactive),0.106 (inactive),0.101 (inactive),-1.31 (inactive),1.01,-0.104,0.413,0.932,0.153
NC(=O)[C@@H]1[C@H]2C(=O)O[C@H](c3ccccc3)[C@H](c3ccccc3)N2[C@H](c2ccc(OCCO)cc2)[C@@]12C(=O)Nc1ccc(C#CCCO)cc12,2.24,0.988,0.215,0.639,0.89,0.396,-0.399,-0.143,0.659,-2.01 (inactive),0.257,-0.952 (inactive),-0.807 (inactive),-0.0515 (inactive),-0.195 (inactive),0.958,-0.0736,0.632,-0.565,0.0995
CN1C(=O)C2C=CC(C(O)c3cc(C(F)(F)F)cc(C(F)(F)F)c3)N(NC(=O)OC(C)(C)C)C2C1=O (stereo not given),1.12,1.2,0.753,0.982,1.27,-0.396,0.717,0.369,0.713,0.75 (inactive),0.135,-2.4 (inactive),0.999 (inactive),0.0467 (inactive),0.587 (inactive),1.6,0.29,0.49,1.32,0.433
COc1ccc([Si](C)(C)[C@@H]2[C@@H](CCn3cc([C@H](O)c4ccccc4)nn3)O[C@]3(C(=O)N(c4ccccc4)c4ccccc43)[C@H]2C)cc1,-0.684,0.386,0.474,-0.308,0.586,0.184,0.00801,0.424,-0.348,0.389 (inactive),-0.0872,-6.24 (inactive),0.506 (inactive),1.6 (inactive),-0.897 (inactive),-0.238,-0.22,0.511,0.283,0.618
CC(C)C[C@@H]1NC(=O)[C@@H]2C[C@H](C(=O)NCCCCCC[N+](C)(C)C)[C@H](c3cccc(OCCO)c3)N2C1=O,-0.759,-0.0265,-0.219,0.0163,0.349,1.17,-0.547,0.34,-0.285,0.184 (inactive),-0.391,-0.351 (inactive),-0.226 (inactive),-0.943 (inactive),-0.153 (inactive),-0.665,-0.128,-0.153,0.393,1.46
O=C1O[C@H](c2ccccc2)[C@H](c2ccccc2)N2[C@H]1[C@@H](C(=O)Nc1nc3ccccc3s1)[C@]1(C(=O)Nc3ccc(C#CC4=CCCCC4)cc31)[C@H]2c1ccc(O)cc1,0.41,1.18,-0.145,0.921,1.12,0.355,-1.83,0.844,0.191,0.128 (inactive),0.357,-4.09 (inactive),-0.922 (inactive),-0.671 (inactive),0.0225 (inactive),1.24,-0.103,-0.253,0.335,1
[N-]=[N+]=NCc1ccccc1[C@H]1OC(c2ccc(OCCCO)cc2)=N[C@@]1(Cc1ccccc1)C(=O)NCCN1CCOCC1,2.04,1.26,0.514,0.915,1.33,1.63,1.87,0.332,0.531,-3.29 (inactive),0.526,-3.01 (inactive),-0.206 (inactive),1.53 (inactive),-0.355 (inactive),1.13,0.555,1.03,0.604,0.502
CN(C)CCCC[C@@H]1NC(=O)[C@@H]2C[C@H](C(=O)O)[C@H](c3cccc(OCCO)c3)N2C1=O,1.22,-0.544,-0.335,0.438,0.072,1.17,0.0092,-0.528,-0.138,-0.836 (inactive),0.471,-0.37 (inactive),-0.965 (inactive),1.11 (inactive),0.664 (inactive),-0.634,-0.258,-0.0975,-0.0752,0.212
